From PubChem BioAssay (NCI)
“And” between values parts separate entries of the source, which are not always exact repeats. Equal entries are not always repeated. Compounds without any hit were thinned out: in the full panel of roughly 83,000, 20% have a hit.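 Negative percent growth values reflect cell death: -40 means 40% of the cells present at the start died, and -100 means all died.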 The source made the active and inactive calls. How the source made its calls: active means growth percent below 10; inactive means the rest.

Legend:
Assay in all cases: NCI-60 one-dose screen, 48 h (100 = growth as untreated, 0 = no growth, -100 = all killed)
Settings in all cases: 10 µM unless noted
DU-145 prostate = system: DU-145 prostate
K-562 leukemia = system: K-562 leukemia
MALME-3M melanoma = system: MALME-3M melanoma
MDA-MB-231 breast = system: MDA-MB-231 breast
RXF 393 renal = system: RXF 393 renal
SF-268 CNS = system: SF-268 CNS
SF-295 CNS = system: SF-295 CNS
SF-539 CNS = system: SF-539 CNS
UACC-257 melanoma = system: UACC-257 melanoma
M14 melanoma = system: M14 melanoma

| Structure (SMILES) | growth (DU-145 prostate) | growth (K-562 leukemia) | growth (MALME-3M melanoma) | growth (MDA-MB-231 breast) | growth (RXF 393 renal) | growth (SF-268 CNS) | growth (SF-295 CNS) | growth (SF-539 CNS) | growth (UACC-257 melanoma) | growth (M14 melanoma) |
| --- | --- | --- | --- | --- | --- | --- | --- | --- | --- | --- |
| CC(Nc1c(C#N)cnc2ccc(-c3cncc(O)c3)cc12)c1ccccc1 (stereo not given) | 3.93% (active) | 15.3% (inactive) | -34.1% (active) | 14.4% (inactive) | -24.6% (active) | 2.54% (active) | -13% (active) | 0.714% (active) | 18.2% (inactive) | 4.07% (active) |
| CC(C)(C)Nc1nc2c(OCCc3ccccc3)cccn2c1-c1cccc(Oc2ccccc2)c1 | 25.5% (inactive) | 15.7% (inactive) | 0.427% (active) | 17.7% (inactive) | -8.9% (active) | 32.4% (inactive) | 6.47% (active) | -0.94% (active) | 6.07% (active) | 18% (inactive) |
| O=S(=O)(NCCCNc1nccc(-c2[nH]c(-c3ccccc3)nc2-c2ccc(F)c(O)c2)n1)c1cccc(F)c1 | 100% (inactive) | 49.3% (inactive) | -2.58% (active) | 79.3% (inactive) | 100% (inactive) | 103% (inactive) | 85.2% (inactive) | 103% (inactive) | 23.4% (inactive) | 29.3% (inactive) |
| CNC(=O)c1cc(N2CCc3cc(NC(=O)Nc4ccc(N5CCOCC5)c(C(F)(F)F)c4)ccc32)ccn1 | 27.2% (inactive) | 7.92% (active) | 25.8% (inactive) | 47.6% (inactive) | -6.79% (active) | 47.8% (inactive) | -21% (active) | 24.1% (inactive) | 59.1% (inactive) | 17% (inactive) |
| C#C[C@]1(O)CC[C@H]2[C@@H]3CC=C4c5sc(Nc6ncccc6C)nc5CC[C@]4(C)[C@H]3CC[C@@]21C | 36.8% (inactive) | -9.62% (active) | -19% (active) | 12.8% (inactive) | -75.3% (active) | 7.66% (active) | -70% (active) | -56.4% (active) | -35.8% (active) | -55.9% (active) |
| O=C1Nc2ccc(F)cc2/C1=C\C(=O)c1ccc(NS(=O)(=O)c2ccccc2)cc1 | 92.1% (inactive) | 49.1% (inactive) | 79.7% (inactive) | 90.4% (inactive) | 72.3% (inactive) | 97.9% (inactive) | 96.4% (inactive) | 97.5% (inactive) | 95.9% (inactive) | 90.7% (inactive) |
| COc1ccc(C(C)=C(c2ccc(OCCN(C)C)cc2)c2ccc(OCCN(C)C)cc2)cc1 | 20% (inactive) | -67.4% (active) | -74.4% (active) | -52.2% (active) | -79.1% (active) | -12% (active) | -70.2% (active) | -79.4% (active) | -70.4% (active) | -85.8% (active) |
| N#Cc1c(-c2cccs2)cc(-c2cnccn2)nc1SCC(=O)N/N=C/c1ccncc1 | 112% (inactive) | 96.1% (inactive) | 120% (inactive) | 102% (inactive) | 105% (inactive) | 106% (inactive) | 99.4% (inactive) | 97.6% (inactive) | 107% (inactive) | 110% (inactive) |
| Cc1cc(C)cc(NC2=C(Cl)C(=O)c3nc(C)ccc3C2=O)c1 | 2.27% (active) | 6.63% (active) | 76.1% (inactive) | 53.8% (inactive) | 75% (inactive) | 85.2% (inactive) | 77.2% (inactive) | 71.5% (inactive) | 30.1% (inactive) | 72.8% (inactive) |
| CC(=C(c1ccc(OCCN(C)C)cc1)c1ccc(OCCN(C)C)cc1)c1ccc(Cl)cc1 | -73.6% (active) | -9.65% (active) | -79.9% (active) | -75.4% (active) | -86.6% (active) | -47.7% (active) | -78.1% (active) | -83% (active) | -69.6% (active) | -63.5% (active) |
| COc1ccc(-c2cnc(NC(=O)CCCCCCNC(=O)C(O)(O)C(F)(F)F)s2)cc1 | -8.16% (active) | 14.4% (inactive) | 11% (inactive) | 17% (inactive) | -48% (active) | 2% (active) | -44.2% (active) | 12% (inactive) | 18.3% (inactive) | 14.4% (inactive) |
| COc1ccc(C(C)=C(c2ccc(OCCN3CCCCCC3)cc2)c2ccc(OCCN3CCCCCC3)cc2)cc1 | 6.1% (active) | -32.5% (active) | -86.9% (active) | -60.5% (active) | -82.4% (active) | 4.71% (active) | -86% (active) | -88.4% (active) | -65.5% (active) | -89.5% (active) |
| COc1ccc2[nH]cc(/C=N/Nc3ccnc4cc(Cl)ccc34)c2c1 | -98.9% (active) | -4.83% (active) | -97.7% (active) | -93.9% (active) | -100% (active) | -60.7% (active) | -100% (active) | -100% (active) | -84.2% (active) | -79.7% (active) |
| N#Cc1cccc(-c2cc(-c3ccc4c(c3)OCCO4)[nH]n2)c1 | 34.7% (inactive) | 13.6% (inactive) | 36.1% (inactive) | 42% (inactive) | 32.4% (inactive) | 61% (inactive) | 27.1% (inactive) | 25% (inactive) | 71.1% (inactive) | 7.59% (active) |
| CC(C)(O)c1cncc(-c2ccc3ncc(C#N)c(N4CCc5cc(F)c(Cl)cc54)c3c2)c1 | 11.7% (inactive) | 29.6% (inactive) | -12.8% (active) | 20.4% (inactive) | -34.1% (active) | 21.5% (inactive) | -10.9% (active) | -15% (active) | 11% (inactive) | 10.3% (inactive) |
| CCN(CC)CCOc1ccc(C(=C(C)c2ccc(OC)cc2)c2ccc(OCCN(CC)CC)cc2)cc1 | 37.8% (inactive) | -12.4% (active) | -92.1% (active) | -54.3% (active) | -77.8% (active) | 6.51% (active) | -64.1% (active) | -88.2% (active) | -67.2% (active) | -70.4% (active) |
| O=C(CSc1nnc(-c2cccs2)n1-c1ccccc1)Nc1ccccc1F | 102% (inactive) | 26.6% (inactive) | 70.2% (inactive) | 86.5% (inactive) | 90.7% (inactive) | 93.7% (inactive) | 83.2% (inactive) | 87.9% (inactive) | 95.3% (inactive) | 74.7% (inactive) |
| CC(=C(c1ccc(OCCCN(C)C)cc1)c1ccc(OCCCN(C)C)cc1)c1ccc(Cl)cc1 | 98% (inactive) | -13.5% (active) | 85.8% (inactive) | 95.4% (inactive) | 80.6% (inactive) | 91.7% (inactive) | 95.2% (inactive) | 81.7% (inactive) | 100% (inactive) | 92.7% (inactive) |
| C/C=C/CC(C)C(O)[C@H](NC(=O)[C@@H]1CCCN1C(=O)[C@](C)(CC)NC(=O)CCCCCCCCC)C(=O)N[C@@](C)(CC)C(=O)N[C@@H](CCC(N)=O)C(=O)N[C@H](CCC(N)=O)C(=O)NC(C)(C)C(=O)NC(C)(C)C(=O)N[C@@H](CCC(N)=O)C(=O)N[C@H](CC(C)C)C(=O)N[C@H](CO)CC(C)C (stereo not given in full) | -21.7% (active) and -48.7% (active) | 14.5% (inactive) and 10.4% (inactive) | 29.9% (inactive) and -95.9% (active) | 63.4% (inactive) and -96% (active) | 0.95% (active) and -63% (active) | 20.8% (inactive) and -63.8% (active) | 11.3% (inactive) and -81.6% (active) | 39.5% (inactive) and -100% (active) | 21.1% (inactive) and -71.1% (active) | 54.7% (inactive) and -71.4% (active) |
| C[C@@H]1OCC2(CCN(c3cnc(C(=O)Nc4cc(F)cc5cccnc45)cn3)CC2)[C@@H]1N | 77% (inactive) | 8.84% (active) | 53.1% (inactive) | 38.9% (inactive) | 65.4% (inactive) | 78.9% (inactive) | 90.8% (inactive) | 71.7% (inactive) | 102% (inactive) | 81.5% (inactive) |
| CCCNNC(=O)c1ccc(-c2ccc(NC(=O)CCCCCCC(=O)N[C@H](C(=O)N3C[C@H](O)C[C@H]3C(=O)N[C@@H](C)c3ccc(-c4scnc4C)cc3)C(C)(C)C)cc2)cc1 | 32.4% (inactive) | 15.5% (inactive) | 32% (inactive) | 24.1% (inactive) | -33% (active) | 46.3% (inactive) | 46.8% (inactive) | 27.3% (inactive) | 23.6% (inactive) | 39.8% (inactive) |
| COc1cc2c3c(cc4c5c(ccc4c3c1OC)OCO5)N(CCN(C)C)C2=O | 0.415% (active) | 1.42% (active) | -79.8% (active) | -1.13% (active) | -88.5% (active) | 5.2% (active) | -16.8% (active) | -58.4% (active) | -32.9% (active) | -54.5% (active) |
| Cc1cc2nc3c4cc(C#N)ccc4n(CCN(C)C)c3nc2cc1C | 5.75% (active) | 3.51% (active) | -68% (active) | 8.68% (active) | -62.1% (active) | -7.74% (active) | -4.33% (active) | -15.2% (active) | -25.5% (active) | -83.3% (active) |
| COc1cc2cc(Oc3ccc(NC(=O)Nc4ccc(F)c(C(F)(F)F)c4)cc3)c(C)nc2cc1OCCN(C)C | 106% (inactive) | 3.63% (active) | 92.7% (inactive) | 103% (inactive) | 76.5% (inactive) | 98.5% (inactive) | 104% (inactive) | 102% (inactive) | 105% (inactive) | 95.7% (inactive) |
| CN(C)c1cccc2c(S(=O)(=O)Nc3cccc(-c4csc(NC(=O)CCCCCN5CCN(CCO)CC5)n4)c3)cccc12 | 90.6% (inactive) | 7.77% (active) | 55.9% (inactive) | 84.1% (inactive) | 66.7% (inactive) | 93.5% (inactive) | 60.5% (inactive) | 54.7% (inactive) | 78.3% (inactive) | 73.7% (inactive) |
| NS(=O)(=O)c1ccc(Nc2nc(Nc3ccccc3)nc(N3N=C(c4ccc(Cl)cc4)CC3c3ccc(Cl)cc3)n2)cc1 (stereo not given) | 50.4% (inactive) | 32.5% (inactive) | 42.5% (inactive) | 54.3% (inactive) | -3.26% (active) | 59.4% (inactive) | 56.7% (inactive) | 58% (inactive) | 65.8% (inactive) | 34.6% (inactive) |
